Pf Dd2 growth = Plasmodium falciparum Dd2 growth inhibition | P. falciparum Dd2 growth, SYBR Green, 72 h | Potency, µM (series often up to 28.9 µM), for inactives: top-dose activity, negative = inhibition, usual class: inhibitors | hit rate 4.3% among 120,000 | AID 1347417; active means well fitted inhibition curve with a large enough effect;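 further: plate controls were DMSO vehicle for no effect and reference drug for full effect; nearly all actives have a fitted effect of over 65% in size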
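Infected erythrocytes (Dd2, 0.3% parasitemia, 2.5% hematocrit final) are added to compound in RPMI-1640/Albumax II medium, grown 72 h at 37C in low oxygen, then lysed with saponin/Triton-X containing SYBR Green and read by fluorescence.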
The depositor's hits bear a star; [ ] = remark or other dose. The sample as a whole holds a higher share of hits than the screen did. Potency means the concentration at half of the fitted maximal effect.

Results for O=C(c1ccccc1)N1CCc2nc(C3CC3)nc(-c3ccc(O)cc3)c2CC1 ?
Pf Dd2 growth: -2.3%

What do the screens show for `CCCN1CCC2(CCN(C(=O)c3ccccc3)CC2)Oc2ccccc21`?
Pf Dd2 growth: inactive

What do the screens show for `COc1cccc(Nc2ncc(-c3c(C)noc3C)c3c2OCC3)c1`?
Pf Dd2 growth: 4.9%[44.1 µM]

How did CC(C)c1ccc(N2C(=O)CSC23C(=O)N(Cc2cccc(F)c2)c2ccccc23)cc1 (stereo not drawn) do in these assays?
Pf Dd2 growth: -13.1%

How did CCC(=O)Nc1cc(C(=O)NCC(C)C)c2ccc(C)nc2c1 do in these assays?
Pf Dd2 growth: -6.3%

How did O=c1[nH]c(N2CCOCC2)nc2c1CCN(Cc1ccc(C(F)(F)F)cc1)CC2 do in these assays?
Pf Dd2 growth: 1.26µM*

What do the screens show for `O=C(NCC1CC1)c1ccc2c(c1)C1(CCN(CC3CC3)C1)CN2Cc1ccccc1` (stereo not drawn)?
Pf Dd2 growth: -1.5%[44.1 µM]

What do the screens show for `CCCN1CCC2(Cc3ccccc3CN(C(=O)C(C)C)C2)C1` (stereo not drawn)?
Pf Dd2 growth: 8.91µM*

How did COc1ccccc1CNC(=O)c1ccc2c(c1)N(Cc1cc(C)ccc1C)C(=O)c1ccccc1S2 do in these assays?
Pf Dd2 growth: 2.51µM*

How did COc1ccccc1-c1nn2c(=O)cc(CN3CCN(S(=O)(=O)c4ccc(C)cc4)CC3)nc2s1 do in these assays?
Pf Dd2 growth: 9.1%

Results for CC[C@H]1CN(C(=O)c2ccccc2)CC[C@H]1CC(=O)N1CCOCC1 ?
Pf Dd2 growth: -12.3%[44.1 µM]

Results for COCC(=O)N[C@@H]1CN(Cc2ccccc2C(F)(F)F)C[C@H]1CO ?
Pf Dd2 growth: 12.8%

Results for O=C1NCCCCCCN(C(=O)c2cnccn2)[C@H]2C[C@H](C(=O)N3CCc4ccccc4C3)C[C@@H]12 ?
Pf Dd2 growth: -2.9%

What do the screens show for `CN(C)c1nc2c(c(=O)[nH]1)CCN(Cc1ccccc1Br)CC2`?
Pf Dd2 growth: 1.12µM*

What do the screens show for `CCOC(=O)c1c(C)oc2ncnc(Nc3ccc(CC)cc3)c12`?
Pf Dd2 growth: inactive

How did CCN(CC)C(=O)C(NC(=O)c1ccccc1)C1CCN(S(=O)(=O)c2ccc(C)cc2)CC1 (stereo not drawn) do in these assays?
Pf Dd2 growth: inactive

What do the screens show for `CC(C)N1CCN(C2CCN(c3ccc4c(c3)OCO4)CC2)CC1CCO` (stereo not drawn)?
Pf Dd2 growth: -15.4%

Results for CCCCN1CCN(C(=O)C2CCC(=O)N(Cc3cccc(F)c3)C2)CC1=O (stereo not drawn) ?
Pf Dd2 growth: 2.2%

What do the screens show for `COc1cc(C(=O)N2CCC(c3nc4ccccc4s3)CC2)cc(OC)c1OC`?
Pf Dd2 growth: 96.2%

How did Cc1nc(CCNC(=O)Nc2ccccc2)no1 do in these assays?
Pf Dd2 growth: 11.1%

What do the screens show for `CCOc1ccc2nc(N(Cc3cccnc3)C(=O)C3CCCCC3)sc2c1`?
Pf Dd2 growth: 2.24µM*

Results for COc1cccc(-c2cc(C(=O)Nc3cc(Cl)ccc3O)on2)c1 ?
Pf Dd2 growth: 1µM*

What do the screens show for `COC(=O)[C@@H](CC(C)C)NC(=O)[C@@H]1C[C@@H](n2nnc(C(N)=O)c2C(N)=O)CCN1C(=O)c1cccn1C`?
Pf Dd2 growth: -9.9%

What do the screens show for `COCCN1C(=O)c2cccn2CC1CNC(=O)c1ccccc1OC` (stereo not drawn)?
Pf Dd2 growth: -17.9%

What do the screens show for `Cc1ccc(C(=O)N2CCCC(n3cc(-c4nc(C(C)C)no4)nn3)C2)cc1` (stereo not drawn)?
Pf Dd2 growth: -18.0%

What do the screens show for `COCC(=O)N1C[C@@H]2CCCN3CCC[C@@H]([C@H]23)[C@H]1CCCC(=O)NCC1CC1`?
Pf Dd2 growth: 14.5%

What do the screens show for `CC(C)(C)CN[C@@H]1CO[C@H](CNC(=O)c2ccc(F)cc2)[C@H]1O`?
Pf Dd2 growth: -65.8%[44.1 µM]

Results for N[C@H]1[C@H](O)[C@@H](N2CCC(Cc3ccccc3)CC2)[C@@H]2OC[C@H]1O2 ?
Pf Dd2 growth: inactive

What do the screens show for `CCc1cccc(NC(=O)c2ccc3c(c2)N(CC)C2CCCCCN2C3=O)c1` (stereo not drawn)?
Pf Dd2 growth: 5.62µM*

How did CCN(Cc1ccccc1)S(=O)(=O)c1ccc2[nH]c3c(c2c1)CCCCC3 do in these assays?
Pf Dd2 growth: 12.6µM*

How did Cc1cn2nc(C(=O)N3CCC(NC(=O)c4c(F)cccc4F)CC3)cc2c(=O)[nH]1 do in these assays?
Pf Dd2 growth: -25.6%

Results for Cc1ccc(CSc2cn(CC(=O)N3CCCCC3)c3ccccc23)cc1 ?
Pf Dd2 growth: -18.7%

What do the screens show for `Cc1cc(C(=O)N[C@@H]2CN(S(C)(=O)=O)C[C@H]2CN(C)C)n[nH]1`?
Pf Dd2 growth: 87.0%

Results for Cc1ccc(CN2CCN(C(=O)C3CCCN(C(=O)c4ccccc4)CCC(=O)NCC3)CC2)cc1 (stereo not drawn) ?
Pf Dd2 growth: -9.9%

Results for Cc1cn2nc(C(=O)NCc3ccccc3Cl)cc2c(N2CCCC2)n1 ?
Pf Dd2 growth: 8.91µM*

How did CCCc1cc(C(=O)N2CC[C@@H](NC(=O)c3cnccn3)[C@H](O)C2)no1 do in these assays?
Pf Dd2 growth: 10.0%

How did C[C@@H]1C(=O)O[C@H]2[C@H]1CC[C@@]1(C)Cc3sc(NC(=O)c4ccncc4)nc3[C@@H](C)[C@H]21 do in these assays?
Pf Dd2 growth: inactive

Results for Cc1cc(Cl)ccc1NC1CN(C(=O)OC(C)(C)C)C1 ?
Pf Dd2 growth: -9.1%[44.1 µM]

Results for O=C1N[C@@H]2CCN(C(=O)c3ccc(C(F)(F)F)cc3)[C@@H]2C(=O)N1c1ccc(F)cc1 ?
Pf Dd2 growth: -21.2%[44.1 µM]

How did COc1cccc(C(=O)NCc2nnc3c(-c4nc(C)no4)cccn23)c1 do in these assays?
Pf Dd2 growth: -29.8%

What do the screens show for `O=C(NC1CCCCC1)N1CCC(c2noc(-c3cnccn3)n2)C1` (stereo not drawn)?
Pf Dd2 growth: 0.7%[5.79 µM]

Results for CCOc1cc(C2C(C(=O)OC)=C(C)NC3=C2C(=O)c2ccccc23)c(Br)cc1O (stereo not drawn) ?
Pf Dd2 growth: -6.0%

What do the screens show for `O=C(c1cccs1)N1CCCC1c1nc(C2CCOCC2)no1` (stereo not drawn)?
Pf Dd2 growth: -14.7%

Results for COc1cc(NC(=O)c2cc3c(N4CCSCC4)nc(C)cn3n2)cc(OC)c1OC ?
Pf Dd2 growth: inactive

Results for COc1ccccc1NC(=O)CCn1cc(-c2nccn2C)nn1 ?
Pf Dd2 growth: -10.0%

Results for CN(C)CCNC(=O)C[C@@H]1O[C@H](CNC(=O)c2ccco2)[C@@H](O)[C@H]1O ?
Pf Dd2 growth: 2.1%[44.1 µM]

Results for CCc1nc2c(c(-c3ccc(Cl)cc3)n1)CN(Cc1ccc(N(C)C)cc1)CC2 ?
Pf Dd2 growth: 8.91µM*

How did CC(C)c1nc2c(c(-c3ccc(O)cc3)n1)CCN(Cc1cncs1)CC2 do in these assays?
Pf Dd2 growth: -7.9%

Source: PubChem (National Center for Advancing Translational Sciences (NCATS))
